# Compound activity (PubChem)
# Sampled rows, rich in hits. Any-hit rate of the full collection: about 6.3%.
# DPM-DC inhibit: blocks S. pneumoniae diphosphomevalonate decarboxylase; AID 556; 65,000 compounds, 0.49% hits; purified DPM-DC, PK/LDH coupled NADH fluorescence; calls only at 10 µM;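 active means the 320 compounds with the highest percent inhibition in the single-dose primary screen, excluding strongly autofluorescent ones, cut at about 32% in these data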;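 further: kinetic rate of NADH fluorescence loss reporting ADP formed by the decarboxylase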
# Autofluor 339: intrinsic fluorescence of library compounds, ex339/em460 – biochemical, MLSMR library, data from DPM-DC assay, artefact control, profiling panel. compound autofluorescence, ex339/em460 nm, NADH buffer; stronger effect = higher value; 1 = no-compound wells, NADH background. fluorescence fold increase at 10 µM. 65,000 compounds, 5.5% hits. AID 709;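 active means at 10 µM, mean starting fluorescence two-fold or more over control wells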;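 further: signal is the first read of a kinetic run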
# NADH coupling: inhibitors of enzymes used to reach an NAD/NADH endpoint. IC50, µM (highest dose often 10 µM), inactives show at the top dose inhibition. AID 774. coupled PK/LDH NADH assays, four targets. 65,000 compounds, 0.02% hits;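 active means single-dose screening hits from any of four coupled enzyme assays that gave an IC50 when retested across doses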;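 further: the DPM-DC format reads NADH fluorescence rather than 340 nm absorbance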
# A340 absorber: compound absorbs light at 340 nm; 65,000 tested, under 10 active; fold change at 10 µM; compound absorbance at 340 nm, fold over control;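 active means at 10 µM dose, initial 340 nm absorbance at least 2 fold that of control wells; inactive means change under 2 fold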;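 further: initial absorbance extrapolated from kinetic A340 decline of NADH oxidation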
# MK inhibit: blocks S. pneumoniae mevalonate kinase. 65,000 compounds, 0.48% hits. inhibition, % at 10 µM. purified MK, PK/LDH-coupled NADH absorbance 340 nm;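 active means ranked among the strongest by inhibition in the single 10 µM screen, a fixed top-ranked set picked for dose follow-up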
# PMK inhibit: S. pneumoniae PMK inhibition. 65,000 compounds, 0.49% hits. inhibition, % at 10 µM. purified PMK, PK/LDH-coupled NADH absorbance 340 nm;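 active means top-ranked compounds by inhibition in the single 10 µM screen, taking a fixed number of the strongest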;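 further: 0% = full reaction with DMSO carrier and 100% = background rate without enzyme reaction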
# Numbers without * were called inactive; i = inactive; / = no result given.
SMILES,DPM-DC inhibit,Autofluor 339,NADH coupling,A340 absorber,MK inhibit,PMK inhibit
CCOC(=O)C1CCCN(S(=O)(=O)c2c(C)c(C)cc(C)c2C)C1 (stereo not given),i,1.03,2.0%,1.03,6.0,0.0
CCOC(=O)c1cc2c(=O)n3cc(C)ccc3nc2n(Cc2cccnc2)c1=N,/,2.13*,2.0%,1,3.0,0.0
Cc1ccccc1N(C)S(=O)(=O)c1ccc2[nH]cc(C(=O)NCC3CCCO3)c(=O)c2c1 (stereo not given),i,2.15*,16.0%,1.01,0.0,21.0
COCC(=O)Nc1nc2n(n1)C(c1ccccc1)CC(c1ccc(OC)cc1)N2 (stereo not given),i,2.7*,8.0%,1.05,8.0,3.0
O=C(NCc1cccs1)C1CCCN(S(=O)(=O)c2cccs2)C1 (stereo not given),i,1.17,2.0%,1,0.0,7.0
CCOC(=O)c1cnn(CCOC(=O)c2cccs2)c1NC(=O)c1cccs1,i,1.02,5.0%,1,5.0,11.0
CN1C(=O)c2ccccc2C(C(=O)O)C1c1cccc(F)c1 (stereo not given),i,1.03,5.0%,1.01,0.0,16.0
COc1cccc2cc(C(=O)C3=C(O)C(=O)N(CCN4CCOCC4)C3c3cccs3)oc12 (stereo not given),i,1.75,3.0%,1.07,1.0,8.0
COC(=O)c1[nH]c2cc(OC)ccc2c1NC(=O)CCN1CCCCC1,i,1.18,4.0%,1.01,7.0,8.0
CCOc1cc2[nH]c(=O)n(CC3CCC(C(=O)NC(C)CC)CC3)c(=O)c2cc1OCC (stereo not given),i,2.73*,5.0%,1.06,2.0,0.0
COC(=O)C1=C(C)OC(N)=C(C#N)C1c1ccccc1F (stereo not given),i,1.1,9.0%,1.02,13.0,14.0
CCN(CC)c1nc(N)c2c(N)nc3c(c2c1C#N)CC(c1ccccc1)O3 (stereo not given),/,2.1*,10.0%,1.08,6.0,14.0
CCN(CC)CCCN(Cc1cc2cc(OC)ccc2[nH]c1=O)C(=O)Nc1ccc(F)cc1,i,2*,9.0%,1.09,1.0,9.0
Cn1c(NC(=O)c2ccccc2C(F)(F)F)cc(=O)n(C)c1=O,i,1.04,6.0%,1.03,4.0,13.0
Cc1nc2c([nH]c3ccc(Br)cc32)s1,i,1.16,11.0%,1.04,12.0,12.0
COc1ccc2c(c1)CCc1cc(C(=O)N3CCN(c4ccc(N5CCOCC5)nn4)CC3)sc1-2,/,2.46*,6.0%,1.02,15.0,11.0
COc1ccc(CC(=O)N2CCOCC2)cc1OC,i,1.04,3.0%,0.99,7.0,0.0
COc1ccc(-c2cc3ccc(OCc4nn[nH]n4)cc3oc2=O)cc1OC,i,1.81,7.0%,1.24,0.0,9.0
Cc1ccc2nc3c(cc(C(=O)NCc4ccccc4)c(=N)n3CCCn3ccnc3)c(=O)n2c1,/,3.83*,3.0%,1.06,0.0,6.0
Cc1cc(NC(=O)c2ccccc2NS(=O)(=O)c2c(C)c(C)cc(C)c2C)no1,/,2.32*,7.0%,1.04,11.0,2.0
CNc1oc(-c2cccc3ccccc23)nc1C#N,/,3.72*,7.0%,1.06,6.0,7.0
Cc1ccc(C)c(S(=O)(=O)c2c(N)n(/N=C/c3ccco3)c3nc4ccccc4nc23)c1,i,2.14*,1.0%,1.06,0.0,0.0
CC(C)(C)OC(=O)N1CCCC1C(=O)NCCc1ccccc1 (stereo not given),i,1.19,4.0%,1.04,9.0,3.0
CC(C)NCC(O)Cn1c2c(c3ccccc31)CCc1c-2cnn1-c1ccccc1 (stereo not given),/,3.9*,10.0%,1.06,9.0,10.0
Cc1c(C)c2cc(Cl)c(O)c(CN(C)C)c2oc1=O,/,2.31*,4.0%,1.14,8.0,0.0
CCOC(=O)/C=c1\s/c(=C(\C#N)C(=O)OCC)n(-c2ccccc2)c1=O,i,1.01,9.0%,1.05,9.0,5.0
O=c1c2cc(N3CCOCC3)ccc2[nH]c(=S)n1CCCN1CCCCCC1,i,2.91*,10.0%,1.06,11.0,10.0
CCCCC(CC)CNC(=O)C1CCCN(S(=O)(=O)c2cnc[nH]2)C1 (stereo not given),i,1.01,1.0%,0.99,2.0,2.0
Cc1cccn2c(=O)c3cc(C(=O)N4CCCc5ccccc54)n(C)c3nc12,i,1.33,2.0%,1.02,2.0,12.0
